Experimental data reported in PubChem BioAssay AID1159580 (chemical genetic matrix, 2015).
Screen size: about 5,500 compounds; about 2,000 (36%) were called active. Inconclusive results (about 18%) are left out. Rule as the data show it: active = normalized growth mostly below about 0.91 (no sharp cut-off); inconclusive = no clear call, values can overlap the other calls; inactive = mostly above about 0.92. The list shows a part of the results.

Assay: chemical genetic growth profiling, strain panel (AID 1159580);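 also: tested at 20 µM; growth read once vehicle control cultures reached saturation at 30 °C; 1 = growth at the plate median or of vehicle wells; lower values mean less growth of the strain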
Details: S. cerevisiae deletion strains, growth OD
[1] = locus YDL101C, strain DUN1, hits give low values
[2] = locus YJL095W, strain BCK1, hits give low values
[3] = locus YOR061W, strain CKA2, hits give low values

Measured: normalized growth

C=CC(C)(C)c1c2c(c(O)c3c(=O)c4ccc(O)c(O)c4oc13)C=CC(C)(C)O2
active: locus YDL035C, strain GPR1, hits give low values 0.601 | locus YDL074C, strain BRE1, hits give low values 0.615 | locus YDL192W, strain arf1, hits give low values 0.829 | locus YDR150W, strain NUM1, hits give low values 0.78 | locus YDR162C, strain NBP2, hits give low values 0.444 | locus YDR318W, strain mcm21, hits give low values 0.886 | locus YDR388W, hits give low values 0.918 | locus YER155C, strain BEM2, hits give low values 0.817 | locus YER167W, strain BCK2, hits give low values 0.871 | locus YGL086W, strain mad1, hits give low values 0.794 | locus YGL248W, strain PDE1, hits give low values 0.847 | locus YGR135W, strain pre9, hits give low values 0.891 | locus YHR129C, strain ARP1, hits give low values 0.726 | locus YHR200W, strain rpn10, hits give low values 0.894 | locus YIL066C, strain RNR3, hits give low values 0.413 | locus YIL073C, strain SPO22, hits give low values 0.424 | [2] 0.767 | locus YJL187C, strain SWE1 (second series), hits give low values 0.81 | locus YKR001C, strain vps1, hits give low values 0.783 | locus YLR039C, strain RIC1, hits give low values 0.581 | locus YLR058C, strain SHM2, hits give low values 0.867 | locus YLR262C, strain YPT6, hits give low values 0.544 | locus YLR268W, strain sec22, hits give low values 0.812 | locus YLR330W, strain CHS5, hits give low values 0.9 | locus YLR342W, strain FKS1 (second series), hits give low values 0.4 | locus YLR371W, strain rom2, hits give low values 0.799 | locus YLR418C, strain cdc73, hits give low values 0.51 | locus YML016C, strain PPZ1, hits give low values 0.873 | locus YMR223W, strain ubp8, hits give low values 0.891 | locus YMR307W, strain GAS1, hits give low values 0.428 | locus YNL067W, strain RPL9B, hits give low values 0.843 | locus YNL233W, strain BNI4, hits give low values 0.582 | locus YNL307C, strain MCK1, hits give low values 0.799 | locus YOL006C, strain TOP1, hits give low values 0.275 | [3] 0.78 | locus YOR069W, strain VPS5, hits give low values 0.873 | locus YOR184W, strain ser1, hits give low values 0.76 | locus YPL055C, strain LGE1, hits give low values 0.451 | locus YPR163C, strain tif3, hits give low values 0.796 | locus YPR167C, strain met16, hits give low values 0.916 | strain wtn01, hits give low values 0.839
inactive: locus YBR021W, strain FUR4, hits give low values 0.893 | locus YBR229C, strain ROT2, hits give low values 1 | locus YCL029C, strain bik1, hits give low values 0.992 | [1] 0.929 | locus YDL185W, strain tfp1, hits give low values 0.996 | locus YDR101C, strain arx1, hits give low values 0.973 | locus YDR502C, strain sam2, hits give low values 0.948 | locus YER110C, hits give low values 1 | locus YGL078C, strain dbp3, hits give low values 0.975 | locus YGR252W, strain gcn5, hits give low values 0.823 | locus YHR079C, strain IRE1 (second series), hits give low values 1 | locus YHR094C, strain hxt1, hits give low values 1.01 | locus YIL125W, strain kgd1, hits give low values 0.984 | locus YIR030C, strain dcg1, hits give low values 1 | locus YJL134W, strain LCB3, hits give low values 0.987 | locus YJL168C, strain set2, hits give low values 0.99 | locus YKL009W, strain mrt4, hits give low values 0.938 | locus YKL068W, hits give low values 0.996 | locus YKL085W, strain MDH1 (second series), hits give low values 0.978 | locus YKL085W, strain MDH1, hits give low values 0.978 | locus YLR102C, strain apc9, hits give low values 1.01 | locus YML032C, strain rad52, hits give low values 0.954 | locus YML124C, strain tub3, hits give low values 1.02 | locus YMR078C, strain ctf18, hits give low values 0.984 | locus YMR263W, strain SAP30, hits give low values 0.92 | locus YNL250W, strain rad50, hits give low values 1.03 | locus YNL271C, strain bni1, hits give low values 0.992 | locus YNL298W, strain CLA4, hits give low values 1 | locus YNR052C, strain pop2, hits give low values 0.93 | locus YOL012C, strain htz1 0.242 | locus YOL147C, strain pex11, hits give low values 0.943 | locus YOR136W, strain idh2, hits give low values 0.97 | locus YOR144C, strain elg1, hits give low values 0.983 | locus YOR316C, strain cot1, hits give low values 0.986 | locus YPL241C, strain CIN2, hits give low values 0.952 | locus YPR119W, strain clb2, hits give low values 1.01 | locus YPR141C, strain kar3, hits give low values 1

NC(N)=Nc1nc(-c2cc(Cl)sc2Cl)cs1
inactive: locus YAR019C, strain CDC15, hits give low values 0.994 | locus YBL105C, strain PKC1, hits give low values 0.998 | locus YBR135W, strain CKS1, hits give low values 0.987 | locus YBR136W, strain MEC1, hits give low values 0.99 | locus YBR160W, strain CDC28, hits give low values 0.99 | locus YDL017W, strain CDC7, hits give low values 0.993 | locus YDL028C, strain MPS1, hits give low values 0.985 | [1] 0.966 | locus YDL108W, strain KIN28, hits give low values 0.988 | locus YDL132W, strain cdc53, hits give low values 0.979 | locus YDL214C, strain PRR2, hits give low values 0.934 | locus YDR052C, strain DBF4, hits give low values 0.99 | locus YDR054C, strain cdc34, hits give low values 0.973 | locus YDR226W, strain ADK1, hits give low values 0.974 | locus YDR477W, strain SNF1, hits give low values 0.944 | locus YER123W, strain YCK3, hits give low values 0.862 | locus YER133W, strain GLC7, hits give low values 0.905 | locus YFL009W, strain cdc4, hits give low values 0.983 | locus YFL029C, strain CAK1, hits give low values 0.988 | locus YFR003C, strain YPI1, hits give low values 0.986 | locus YFR019W, strain FAB1, hits give low values 0.947 | locus YFR028C, strain CDC14, hits give low values 0.982 | locus YGR040W, strain KSS1, hits give low values 0.942 | locus YGR052W, strain FMP48, hits give low values 0.935 | locus YGR092W, strain DBF2, hits give low values 0.945 | locus YHR079C, strain IRE1, hits give low values 0.897 | locus YHR082C, strain KSP1, hits give low values 1 | locus YHR205W, strain SCH9, hits give low values 0.904 | locus YIL147C, strain SLN1, hits give low values 0.987 | [2] 0.826 | locus YJL128C, strain PBS2, hits give low values 0.922 | locus YJL157C, strain FAR1, hits give low values 0.932 | locus YJR016C, strain ILV3, hits give low values 0.997 | locus YJR066W, strain TOR1 (second series), hits give low values 0.886 | locus YJR066W, strain TOR1, hits give low values 0.997 | locus YKL048C, strain ELM1, hits give low values 0.947 | locus YKL067W, strain YNK1, hits give low values 0.932 | locus YKL101W, strain HSL1, hits give low values 0.93 | locus YKL193C, strain SDS22, hits give low values 0.985 | locus YKL203C, strain TOR2, hits give low values 0.988 | locus YLR133W, strain CKI1, hits give low values 0.958 | locus YLR403W, strain SFP1, hits give low values 0.962 | locus YML070W, strain DAK1, hits give low values 0.901 | locus YMR001C, strain CDC5, hits give low values 0.993 | locus YMR205C, strain PFK2 (second series), hits give low values 0.948 | locus YMR277W, strain FCP1, hits give low values 0.985 | locus YNL006W, strain LST8, hits give low values 0.984 | locus YNL020C, strain ARK1, hits give low values 0.96 | locus YNL161W, strain CBK1, hits give low values 0.989 | locus YNL183C, strain NPR1, hits give low values 0.988 | locus YNL207W, strain RIO2, hits give low values 0.989 | locus YNL222W, strain SSU72, hits give low values 0.99 | locus YNL307C, strain MCK1 (second series), hits give low values 0.927 | locus YOL078W, strain AVO1, hits give low values 0.986 | locus YOL136C, strain PFK27, hits give low values 0.91 | [3] 0.983 | locus YOR119C, strain RIO1, hits give low values 0.981 | locus YOR231W, strain MKK1, hits give low values 0.935 | locus YOR329C, strain SCD5, hits give low values 0.995 | locus YPL031C, strain PHO85, hits give low values 0.93 | locus YPL153C, strain RAD53, hits give low values 0.921 | locus YPL204W, strain HRR25, hits give low values 0.921 | locus YPL209C, strain IPL1, hits give low values 0.99 | locus YPL256C, strain CLN2, hits give low values 0.89 | locus YPR025C, strain CCL1, hits give low values 0.992 | locus YPR106W, strain ISR1, hits give low values 0.985 | locus YPR111W, strain DBF20, hits give low values 0.974 | strain NNK1, hits give low values 0.971 | strain TSCII, hits give low values 0.985
active: locus YHR030C, strain SLT2, hits give low values 0.821 | locus YLR113W, strain HOG1, hits give low values 0.757
